The results in this text go back to PubChem BioAssay AID743279 (National Center for Advancing Translational Sciences (NCATS), 2014).

Among all 360,000 compounds or so, about 17,000 (4.7%) were called active. Inconclusive results (about 5%) are left out. Rule as the data show it: active = activity change below about -50%; inconclusive = mostly about -30% to -49%; inactive = weaker than that. What follows is part of a selection rich in actives, with near analogues and random picks from the rest.
% is scaled to controls: 0 for no effect and ±100 for the full control effect.

The nature of this assay: qHTS for Inhibitors of Inflammasome Signaling: IL-1-beta AlphaLISA Primary Screen. The settings on record: THP-1 LPS/ATP IL-1B secretion, 16 h; at 57.5 µM, hits give low values. Summed up: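 Secreted IL-1B measured by AlphaLISA bead assay after 16 h compound exposure of THP-1 cells; compounds (final up to 57.5 uM) added 1 h before LPS (250 ng/mL) and ATP (1.25 mM) stimulation; lower signal means less secretion.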
In general terms: In qHTS, concentration-response curves come from the screen itself.
As to `O=C(Cc1ccccc1)NC(=S)Nc1ccc(N2CCCCC2)cc1`, the activity change is -8.88% (inactive). The value for `S=C(Nc1ccc(Br)cc1Cl)NC1CCN(Cc2ccccc2)CC1` was -75.9% (active); that for `CCCc1cc(=S)n2c([nH]c3ccccc32)c1C#N` was -9.7% (inactive). As for `Cc1ccc2nc(SCC(=O)NC3CCCC3)[nH]c2c1`, the activity change was -11.8% (inactive). The value for `CC(=O)Nc1cccc(OCC(=O)/C=C2\N(C)c3ccccc3C2(C)C)c1` was -82% (active); that for `Cc1nc2ccccc2nc1CC(O)(c1ccccc1)c1ccccc1` was 3.22% (inactive). In the case of `COc1ccc(-c2cc(-c3ccc(N)cc3)nc(N)c2C#N)cc1OC`, the activity change was 0% (inactive). As for `Cn1c(=O)[nH]c(=O)c2c1nc(N1CCN(CCO)CC1)n2CCSc1nc2ccccc2s1`, the figure is 10.2% (inactive); as for `O=C(CSc1cccc2cccnc12)N/N=C/c1cccnc1`, -96.5% (active); as for `CN(C)S(=O)(=O)Oc1ccccc1C(=O)Nc1ccccc1Cl`, 3.38% (inactive).

`C#CCOc1ccc(/C=C2/C(=O)NN(c3ccccc3)C2=O)cc1OC`: the activity change is 11.3% (inactive). For `COc1cc(/C=C/c2ccc(/C=C/c3cc(OC)c(OC)c(OC)c3)cc2)cc(OC)c1OC`, the activity change was 94.5% (inactive). The value for `CCOc1ccccc1/C=N/Nc1nc2ccccc2o1` was 0% (inactive). As for `O=C(COC(=O)c1cc(-c2cccs2)nn1-c1ccccc1)Nc1cc([N+](=O)[O-])ccc1Cl`, the figure is 21.3% (inactive). With `Cc1cc(NC(=O)/C=C/C(=O)N(CC(=O)NC2CCCC2)c2ccc(F)cc2)no1`, the activity change was -87.8% (active). As for `CCOC(=O)c1cc2c(n(-c3ccc(C)cc3)c1=O)CCCC2=O`, the activity change is -18.1% (inactive). As for `CC(=O)Nc1ccc(-c2cn3cccnc3n2)cc1`, the figure is -2.21% (inactive). For `COCCNC(=O)C1C(=O)Nc2ccccc2C(=O)N1c1ccc2c(c1)OCCO2` (stereo not drawn), the activity change was 23.8% (inactive). For `CC1(C(=O)NS(=O)(=O)c2cccc(OC(F)F)c2)CCN1C(=O)C1CC1` (stereo not drawn), the activity change is 0% (inactive). As for `CC(=O)Nc1ccc2c3c(ccc([N+](=O)[O-])c13)CC2`, the figure is 18.1% (inactive); as for `Cc1cccn2c(=O)c3cc(C(=O)NC4CCCCC4)sc3nc12`, -16.1% (inactive); as for `CCn1c(C)cc(=O)cc1-c1ccc(Cl)cc1`, 12.5% (inactive). As for `COc1cccc(/C=C2/SC(=S)N(CC(=O)NC3C=CS(=O)(=O)C3)C2=O)c1` (stereo not drawn), the figure is -11% (inactive); as for `CCN(CC)CCCNC(=O)c1c(O)c2cc(F)cc3c2n(c1=O)C(C)CC3` (stereo not drawn), 67.3% (inactive); as for `Cc1ccc(-c2nc3ccc(Br)cn3c2Cc2ccccc2C(F)(F)F)cc1`, 16.5% (inactive).

On to `COc1cc2ccccc2cc1C(=O)N(CCN(C)C)c1nc2c(F)cccc2s1`, for which the activity change was 14.7% (inactive). As for `CC(=O)c1nc2ccccc2n1Cc1ccccc1`, the figure is 24.8% (inactive); as for `O=S(=O)(NCC1CCCO1)c1cnc(Cl)c(Cl)c1` (stereo not drawn), -65.5% (active).

Take `COc1cccc(CNc2nc(C(F)(F)F)nc3ccccc23)c1`: the activity change is -81.4% (active). As for `CCn1c(=S)[nH]c2cc(S(=O)(=O)N3CCOCC3)ccc21`, the figure is 46.6% (inactive); as for `COc1ccc(Cl)cc1C=CC=NNC(=O)c1ccncc1`, -5.27% (inactive). As for `C=CCn1c2ccccc2c2nnc(SC(CC)C(=O)Nc3nc(C)c(C(=O)OCC)s3)nc21` (stereo not drawn), the figure is -24.9% (inactive); as for `CCC(C)(C)c1ccc(OCC(=O)N(C)C)c(C(C)(C)CC)c1`, -90.9% (active).

For the compound `CCOC(=O)N1CCN(CCC(=O)Nc2ccccc2)CC1`, the activity change was -4.73% (inactive). Regarding `O=[N+]([O-])c1ccc(C=Nc2ccc(Cl)cc2Cl)s1`, the activity change was -106% (active). As for `CC(=O)NCC(O)c1ccc([N+](=O)[O-])cc1` (stereo not drawn), the figure is 0.816% (inactive); as for `CCC(C)C(=O)Nc1cc([N+](=O)[O-])ccc1Cl` (stereo not drawn), 4.95% (inactive); as for `O=C(NCC(c1ccco1)N1CCc2ccccc21)c1cccc(F)c1` (stereo not drawn), -86.4% (active). The value for `O=C(O)C1CCCN1c1nc(Cl)ccc1[N+](=O)[O-]` (stereo not drawn) was -1.43% (inactive); that for `CCOC(=O)c1ccccc1OC(=O)Oc1ccccc1C(=O)OCC` was -16.9% (inactive). The value for `CCOC(=O)[C@]12CCCC=C1N(CCC1=CCCCC1)C(=O)[C@H](CC(=O)N1CCCCC1)C2` was 19.5% (inactive). For `COc1ccc(CCOC2OC(CO)C(OC(=O)/C=C/c3ccc(O)c(OC)c3)C(O[C@H]3O[C@@H](C)[C@H](O)[C@@H](O)[C@H]3O)C2O)cc1O` (stereo partly drawn), the activity change was 12.4% (inactive).

Regarding `COc1cc(NC(=O)c2cc(-c3ccc(F)cc3OC(C)C)n[nH]2)cc(OC)c1OC`, the activity change was -6.74% (inactive). Take `N=C1C(c2nc3ccccc3[nH]2)=C(O)CN1NC(=O)c1c[nH]c2ccccc12`: the activity change was 27.9% (inactive). As for `CCN(C(=O)CSc1ncnc2c1cnn2-c1ccccc1)C1CCS(=O)(=O)C1` (stereo not drawn), the figure is -60.6% (active); as for `O=[N+]([O-])c1ccc2[nH]c3c(c2c1)CCCC3O` (stereo not drawn), -14.8% (inactive).

With `CCCCC(=O)N(C)c1c(CC)nc2c(OCc3ccc(S(C)(=O)=O)cc3)cccn12`, the activity change is 28.1% (inactive). As for `CC1C(=O)N(Cc2ccccc2)c2ccccc2N1C(=O)c1ccccc1` (stereo not drawn), the figure is 0.175% (inactive); as for `CCCNC(=O)C1CC(=O)N(c2ccc(OCc3ccccc3)cc2)C1` (stereo not drawn), 18% (inactive). As for `O=C(CSc1nnc(N2CCOCC2)n1-c1cccc(F)c1)N1CCN(c2ccccn2)CC1`, the figure is 2.69% (inactive); as for `O=S1(=O)CSCS(=O)(=O)C1`, -18.2% (inactive); as for `CN1OC[C@@H]2CN(C(=O)C(C)(C)C)[C@H](c3ccc(-n4ccnc4)cc3)C[C@@H]21`, -20.8% (inactive). Consider `C/C=C/c1ccc(OCC(O)CN2CCCCCCC2)c(OC)c1` (stereo not drawn), for which the activity change was -53.6% (active). The value for `COc1ccc(CC(=O)NCc2nnc(SCC(=O)Nc3ncc(C)s3)n2C)cc1` was 15.7% (inactive). As for `CCN1CCN(c2sc(S(C)(=O)=O)nc2S(=O)(=O)c2ccc(Cl)cc2)CC1`, the figure is -97.8% (active).

As to `CCCSC(=S)NC1CCS(=O)(=O)C1` (stereo not drawn), the activity change was -105% (active). As for `CC(C)S(=O)(=O)c1csc(NC(=O)Nc2ccc(Cl)cc2)c1Cl`, the figure is -95.1% (active); as for `S=C(NN=Cc1ccccn1)Nc1ccccn1`, 68.2% (inactive); as for `Cc1ccc(NS(=O)(=O)c2cc3c(cc2C)NC(=O)CO3)cc1`, -0.465% (inactive).

In the case of `CCOc1c(OC)cc(C2C(C#N)=C(N)Oc3n[nH]c(-c4ccncc4)c32)cc1OC` (stereo not drawn), the activity change was 25.5% (inactive).

Regarding `NS(=O)(=O)c1ccc(NC(=O)COC(=O)c2c3c(nc4ccccc24)/C(=C\c2ccc4c(c2)OCO4)CCC3)cc1`, the activity change was -62.6% (active). As for `OC[C@H]1O[C@@H](c2nc(-c3nc(-c4ccc(F)cc4)no3)cs2)[C@H](O)[C@@H](O)[C@H]1O`, the figure is 2.39% (inactive); as for `O=C(O)C(=Cc1ccc([N+](=O)[O-])cc1)CCc1ccccc1`, 0.991% (inactive); as for `COc1cccc(NC(=O)CCc2nnc3ccc(N4CCC(C)CC4)nn23)c1`, -6.48% (inactive). The value for `O=c1[nH]nc(SCCS(=O)(=O)c2ccc(F)cc2)n1-c1ccccc1C(F)(F)F` was -96.7% (active); that for `O=C(Nc1cccc2ccccc12)NC1CC1` was -13.6% (inactive). The value for `CC1C=CCC2C(=O)N(c3cccc(C(=O)N4CCCCCC4)c3)C(=O)C12` (stereo not drawn) was 23.7% (inactive); that for `COc1ccc(NC(=O)c2cc(-c3cc(OC)c(OC)c(OC)c3)nc3ccccc23)c(OC)c1` was 42.6% (inactive); that for `CCC1CCCCN1C(=S)NC(=O)c1ccco1` (stereo not drawn) was -6.58% (inactive). `Cc1ccc(-c2cc(C(=O)NC3CCN(Cc4ccccc4)CC3)c3ccccc3n2)cc1`: the activity change is -4.22% (inactive). Turning to `Cc1ccc(NC(=O)Cn2sc3ccccc3c2=O)cc1`, the activity change was -108% (active). The value for `N#CC1=C(N)Oc2cc(O)ccc2C1C1CCCCC1` (stereo not drawn) was 50.4% (inactive); that for `C=CCSc1nnc(NC(=O)c2ccc(NC(C)=O)cc2)s1` was 1.35% (inactive); that for `Cn1c(NN)nc2sc3c(c2c1=O)CCC3` was 26.1% (inactive). As for `COc1ccc(S(=O)(=O)NC(=O)C2(C)CCN2C(=O)COc2ccc(Cl)cc2)cc1` (stereo not drawn), the figure is 21% (inactive). The value for `Cc1ccc(C(=O)Nc2ccc(NC(=O)c3cccs3)cc2)c(C)c1` was -12.6% (inactive); that for `Cc1cc(C)nc(SCC(=O)N(C)C)n1` was 0% (inactive); that for `COc1cc2cc(C(=O)N/N=C/c3cccc(OC)c3OC)[nH]c2cc1OC` was -70% (active). Take `O=C(Nc1cccc2ccccc12)c1[nH]c(-c2ccccc2)c2c1C(=O)N(C1CC1)C2=O`: the activity change was -16.9% (inactive).

As for `Cc1ccc(-n2c(SCC(=O)N3CCC(C(=O)O)CC3)nc3ccccc3c2=O)cc1C`, the activity change was 6.5% (inactive). As for `Cc1cc2ccccn2c1C(=O)c1cccc(S(=O)(=O)N2CCOCC2)c1`, the figure is -17.1% (inactive); as for `Cc1cccc(N2C(=O)c3ccc(C(=O)Nc4cccc(C(=O)O)c4)cc3C2=O)c1`, 10.8% (inactive). The value for `C=CCOc1ccccc1CNn1c(C)n[nH]c1=S` was 0.633% (inactive); that for `CC1CN(Cc2ccccc2)C(=S)NC1=O` (stereo not drawn) was 5.57% (inactive).

For `COC(=O)[C@]12CCCCC=C1N(Cc1ccc3c(c1)OCO3)C(=O)[C@H](CC(=O)N1CCOCC1)C2`, the activity change is -18.3% (inactive). The value for `CC1(C)C=Cc2c(ccc3c2OC[C@@H](c2ccc(O)cc2O)C3)O1` was -13.2% (inactive). The value for `CC(C)CC(CO)N1CCN(C(=O)c2ccc(Cl)cc2Cl)CCC1=O` (stereo not drawn) was 4.74% (inactive); that for `CC(=O)CSc1nc(CCc2ccccc2)c(C#N)c(=O)[nH]1` was 3.36% (inactive). For the compound `O=C(NNc1nc(N2CCCC2)nc(N2CCCC2)n1)c1ccccc1`, the activity change was -0.122% (inactive). As for `O=C1OCCC1=COCCCCOC=C1CCOC1=O`, the activity change was 2.81% (inactive).

In the case of `CCOC(=O)c1cnn2c(SC)ncnc12`, the activity change is -22.6% (inactive). The value for `Cc1cc(C(=O)CCl)c(C)n1CC1COc2ccccc2O1` (stereo not drawn) was -68.9% (active). As for `CC(C)(C)OC(=O)N1CCN(C(=O)c2[nH]c(C(F)(F)F)nc2-c2ccccc2)CC1`, the figure is 13.4% (inactive).
